The nature of test [1]: Caspase-3/7 induction in CHO-K1 cells by small molecules, qHTS assay (AID 1346980). Further: nearly all actives have a fitted effect of over 15% in size. The method, boiled down:
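Wild-type CHO-K1 cells exposed to compounds for 17hr at 37 C, 5% CO2. Caspase-3/7 activity then measured by Caspase-Glo 3/7 luminescence after 30min at room temperature.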
Background: In qHTS, concentration-response curves come from the screen itself.

Test [2] can be described thus: Caspase-3/7 induction in HepG2 cells by small molecules, qHTS cell viability counter screen (AID 1346981). Further: nearly all actives have a fitted effect of over 30% in size. Further: potency means the concentration at half of the fitted maximal effect. The method, boiled down:
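Cell viability is measured as a cytotoxicity counter screen alongside the Caspase-Glo 3/7 readout in identical wells. Wild-type HepG2 cells are treated with test compounds for 16 hr at 37 C before CellTiter-Fluor addition and a 1-hr incubation.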

The target of test [3] is Acetylcholinesterase (Homo sapiens) (UniProt P22303). Nature of the test: Acetylcholinesterase (AChE) small molecule antagonists: colormetric cell-based qHTS assay (AID 1347395; calls by dose curve; further: nearly all actives have a fitted effect of over 30% in size). Put shortly:
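In this cell-based qHTS, attached SH-SY5Y cells were treated with test chemicals for 30 min, after which acetylthiocholine hydrolysis was followed by DTNB colour development over 90 min at 37 C.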

Test [4] has the same target. Nature of the test: Acetylcholinesterase (AChE) small molecule antagonists: enzyme-based qHTS assay (AID 1347397; calls by dose curve; further: nearly all actives have a fitted effect of over 55% in size). To be noted: Potency: AChE enzyme activity inhibition. Put shortly: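 Colorimetric DTNB read-out of thiocholine released from acetylthiocholine by recombinant human AChE (50 mU/mL as dispensed). Compounds were preincubated 30 min at RT before substrate/DTNB addition, with a 10 min RT reaction.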

Test [5] shares this target. Put plainly: Acetylcholinesterase (AChE) small molecule antagonists: enzyme-based qHTS assay with human liver microsomes (AID 1347399; calls by dose curve; further: nearly all actives have a fitted effect of over 60% in size). To be noted: Potency: qHTS inhibition. The method, boiled down: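 Recombinant human AChE (50 mU/mL in the enzyme mix) and human liver microsomes (0.25 mg/mL final) were preincubated with compound and NADPH (0.25 mg/mL final) for 30 min at 37 C. Acetylthiocholine/DTNB was then added; thiocholine was read colorimetrically after 10 min at room temperature.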

Test [6] concerns the target Cytochrome P450 2D6 (Homo sapiens) (UniProt P10635). Nature of the test: Cytochrome P450 Family 2 Subfamily D Member 6 (CYP2D6) small molecule antagonists: luciferase reporter qHTS assay (AID 1671196). Further: nearly all actives have a fitted effect of over 50% in size. Further: potency means the concentration at half of the fitted maximal effect. Put shortly: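 Enzyme and proluciferin substrate were first combined with test chemical for 10 min at room temperature. Adding NADPH regeneration solution started a 1 h reaction, stopped with luciferin detection reagent and read by luminescence 20 min later.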
Background: A reporter such as luciferase makes a cellular process visible.

The target in test [7] is Cytochrome P450 2C19 (Homo sapiens) (UniProt P33261). Put plainly: Cytochrome P450 Family 2 Subfamily C Member 19 (CYP2C19) small molecule antagonists: luciferase reporter qHTS assay (AID 1671197). Further: nearly all actives have a fitted effect of over 65% in size. Further: potency means the concentration at half of the fitted maximal effect. Put shortly:
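First, compounds are pinned into enzyme-substrate mix and held 10 min at room temperature. Second, NADPH regeneration solution is added and plates incubate 1 h at 37C. Third, detection reagent is added and luminescence read after 20 min.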

Test [8] addresses Cytochrome P450 2C9 (Homo sapiens) (UniProt P11712). Nature of the test: Cytochrome P450 Family 2 Subfamily C Member 9 (CYP2C9) small molecule antagonists: luciferase reporter qHTS assay (AID 1671198). Further: nearly all actives have a fitted effect of over 50% in size. Further: potency means the concentration at half of the fitted maximal effect. The method, boiled down:
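P450-Glo proluciferin substrate with CYP2C9 enzyme; 10 min RT preincubation, then NADPH regeneration 1 h at 37C; luciferin detection reagent 20 min RT, luminescence in relative luminescence units.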

For test [9], the target named is Cytochrome P450 1A2 (Homo sapiens) (UniProt P05177). Nature of the test: Cytochrome P450 Family 1 Subfamily A Member 2 (CYP1A2) small molecule antagonists: luciferase reporter qHTS assay (AID 1671199). Further: nearly all actives have a fitted effect of over 50% in size. Further: potency means the concentration at half of the fitted maximal effect. Put shortly: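 Compounds were incubated with CYP1A2 and a luminogenic proluciferin substrate for 10 min at room temperature before the reaction was started with NADPH regeneration solution. After 1 h, detection reagent was added and light output, proportional to CYP activity, was recorded.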

Test [10] concerns the target Voltage-gated inwardly rectifying potassium channel KCNH2 (Homo sapiens) (UniProt Q12809). Nature of the test: Human Ether-a-go-go-Related Gene (hERG) channel small molecule antagonists: fluorescence cell-based qHTS assay (AID 1671200). Further: nearly all actives have a fitted effect of over 50% in size. Further: potency means the concentration at half of the fitted maximal effect. The method, boiled down:
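Cell line hERG-U2OS; dye FluxOR II, 1 h RT dark; Tl+ stimulus; ex 480/em 540 nm, read each second for 2 min.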

The target of test [11] is Cytochrome P450 3A4 (Homo sapiens) (UniProt P08684). Nature of the test: Cytochrome P450 Family 3 Subfamily A Member 4 (CYP3A4) small molecule antagonists: luciferase reporter qHTS assay (AID 1671201). Further: nearly all actives have a fitted effect of over 50% in size. Further: potency means the concentration at half of the fitted maximal effect. Put shortly:
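Room-temperature assay throughout: 10 min compound–enzyme/substrate preincubation, 1 h reaction after NADPH regeneration solution, 20 min detection. Luciferin formed from proluciferin substrate is quantified by luminescence.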

The target of test [12] is Nuclear receptor subfamily 1 group I member 2 (Homo sapiens) (UniProt O75469). Nature of the test: Human pregnane X receptor (PXR) small molecule agonists, qHTS assay (AID 1346982). Further: nearly all actives have a fitted effect of over 35% in size. Further: potency means the concentration at half of the fitted maximal effect. Put shortly: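 Cells: HepG2 stably carrying PXR-Luc. Medium held 5% charcoal-stripped FBS. Compounds in DMSO added after 5 hr plating, incubated 24 hr, then luminescence quantified with ONE-Glo.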

Test [13] has as its target Acetylcholinesterase (Homo sapiens) (UniProt P22303). Nature of the test: Acetylcholinesterase (AChE) small molecule antagonists: fluorescence cell-based qHTS assay (AID 1347398; calls by dose curve; further: nearly all actives have a fitted effect of over 50% in size). To be noted: Potency: AChE activity. The method, boiled down:
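SH-SY5Y, 2,000 cells/well, attached overnight; cmpd 30 min 37 C; acetylthiocholine/Thiolite Green cocktail 40 min RT; fluorescence Ex/Em 490/520 nm.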

A number with no mark means an inactive call. Inconclusive results are not listed. The source made the active and inactive calls. Unless noted, the call rests on the fitted dose curve; in most records, active means well fitted curve in the direction sought with a large enough effect in the repeat runs; inconclusive means weak or mixed curves; inactive means no such curve, though single readings can be large; an effect the other way counts as inactive or inconclusive.

Cytochrome P450 2D6 (Homo sapiens), sequence (P10635 whole entry, looked up): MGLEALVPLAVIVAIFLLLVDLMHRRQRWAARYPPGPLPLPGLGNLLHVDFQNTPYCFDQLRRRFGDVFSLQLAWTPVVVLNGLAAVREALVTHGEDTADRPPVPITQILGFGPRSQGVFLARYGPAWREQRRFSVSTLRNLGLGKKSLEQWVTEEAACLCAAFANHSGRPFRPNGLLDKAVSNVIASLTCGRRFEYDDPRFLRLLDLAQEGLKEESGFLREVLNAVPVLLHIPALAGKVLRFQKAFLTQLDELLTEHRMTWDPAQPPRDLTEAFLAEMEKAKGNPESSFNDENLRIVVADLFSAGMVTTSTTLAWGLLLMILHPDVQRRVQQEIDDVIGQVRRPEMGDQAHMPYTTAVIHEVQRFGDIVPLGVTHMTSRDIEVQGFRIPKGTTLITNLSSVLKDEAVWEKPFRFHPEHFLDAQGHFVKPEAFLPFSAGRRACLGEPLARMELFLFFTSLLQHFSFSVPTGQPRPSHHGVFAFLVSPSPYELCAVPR
Voltage-gated inwardly rectifying potassium channel KCNH2 (Homo sapiens), sequence (Q12809 whole entry, looked up): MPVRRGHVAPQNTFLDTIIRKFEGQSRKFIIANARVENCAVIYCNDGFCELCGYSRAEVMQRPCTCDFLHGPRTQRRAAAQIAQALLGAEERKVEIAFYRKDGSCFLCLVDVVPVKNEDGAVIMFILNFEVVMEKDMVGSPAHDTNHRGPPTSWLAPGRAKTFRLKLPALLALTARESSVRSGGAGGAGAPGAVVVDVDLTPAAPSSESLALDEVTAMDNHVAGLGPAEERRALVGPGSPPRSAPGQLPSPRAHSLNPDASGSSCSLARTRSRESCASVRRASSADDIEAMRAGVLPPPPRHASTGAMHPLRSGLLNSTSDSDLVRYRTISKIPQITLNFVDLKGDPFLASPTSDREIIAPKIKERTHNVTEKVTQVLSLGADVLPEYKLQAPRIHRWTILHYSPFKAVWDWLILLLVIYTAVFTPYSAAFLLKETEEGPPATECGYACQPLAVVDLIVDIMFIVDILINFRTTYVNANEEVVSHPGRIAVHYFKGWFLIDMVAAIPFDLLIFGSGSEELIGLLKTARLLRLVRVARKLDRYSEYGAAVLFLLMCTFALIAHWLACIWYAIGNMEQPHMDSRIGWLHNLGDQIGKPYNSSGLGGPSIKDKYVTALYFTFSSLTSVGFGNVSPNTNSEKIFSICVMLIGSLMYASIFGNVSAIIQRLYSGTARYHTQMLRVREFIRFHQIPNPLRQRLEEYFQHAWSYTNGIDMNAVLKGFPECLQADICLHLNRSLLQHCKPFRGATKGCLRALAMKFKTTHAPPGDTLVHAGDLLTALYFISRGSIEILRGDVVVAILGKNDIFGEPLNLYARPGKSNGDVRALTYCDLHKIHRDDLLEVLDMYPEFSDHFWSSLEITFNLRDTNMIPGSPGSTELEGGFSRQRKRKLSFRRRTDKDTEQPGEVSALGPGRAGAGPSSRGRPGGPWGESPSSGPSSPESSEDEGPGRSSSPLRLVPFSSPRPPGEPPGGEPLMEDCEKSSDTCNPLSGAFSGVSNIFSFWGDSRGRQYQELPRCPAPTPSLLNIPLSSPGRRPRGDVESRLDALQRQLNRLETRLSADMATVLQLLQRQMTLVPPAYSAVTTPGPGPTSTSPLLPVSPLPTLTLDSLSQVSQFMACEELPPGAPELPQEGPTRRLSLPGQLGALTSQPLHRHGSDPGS
Cytochrome P450 3A4 (Homo sapiens), sequence (P08684 whole entry, looked up): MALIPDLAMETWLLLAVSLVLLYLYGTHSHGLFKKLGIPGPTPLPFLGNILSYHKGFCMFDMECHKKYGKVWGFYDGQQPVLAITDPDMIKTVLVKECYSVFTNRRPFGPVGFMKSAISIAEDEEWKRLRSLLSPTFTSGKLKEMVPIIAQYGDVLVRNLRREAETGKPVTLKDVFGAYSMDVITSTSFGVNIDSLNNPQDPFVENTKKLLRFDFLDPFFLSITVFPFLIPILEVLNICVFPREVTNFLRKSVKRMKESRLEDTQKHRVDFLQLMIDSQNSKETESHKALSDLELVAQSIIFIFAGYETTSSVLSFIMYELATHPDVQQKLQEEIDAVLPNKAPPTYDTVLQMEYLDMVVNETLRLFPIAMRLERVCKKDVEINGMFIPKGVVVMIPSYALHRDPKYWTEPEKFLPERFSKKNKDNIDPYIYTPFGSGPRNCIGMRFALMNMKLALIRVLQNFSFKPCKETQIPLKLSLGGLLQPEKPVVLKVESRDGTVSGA
Cytochrome P450 2C19 (Homo sapiens), sequence (P33261 whole entry, looked up): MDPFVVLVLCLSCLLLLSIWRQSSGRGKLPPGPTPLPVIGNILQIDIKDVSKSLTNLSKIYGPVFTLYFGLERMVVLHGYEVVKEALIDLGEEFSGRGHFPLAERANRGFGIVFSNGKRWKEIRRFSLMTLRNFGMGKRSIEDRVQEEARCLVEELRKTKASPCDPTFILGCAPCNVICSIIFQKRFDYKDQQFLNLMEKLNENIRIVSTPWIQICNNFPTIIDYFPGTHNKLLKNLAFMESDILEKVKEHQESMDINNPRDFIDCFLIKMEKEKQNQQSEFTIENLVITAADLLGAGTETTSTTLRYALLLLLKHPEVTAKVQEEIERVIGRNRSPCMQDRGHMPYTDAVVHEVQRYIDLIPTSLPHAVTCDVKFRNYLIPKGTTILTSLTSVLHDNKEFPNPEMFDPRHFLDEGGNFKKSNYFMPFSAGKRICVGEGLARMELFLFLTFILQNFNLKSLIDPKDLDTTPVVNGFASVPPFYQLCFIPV
Nuclear receptor subfamily 1 group I member 2 (Homo sapiens), sequence (O75469 whole entry, looked up): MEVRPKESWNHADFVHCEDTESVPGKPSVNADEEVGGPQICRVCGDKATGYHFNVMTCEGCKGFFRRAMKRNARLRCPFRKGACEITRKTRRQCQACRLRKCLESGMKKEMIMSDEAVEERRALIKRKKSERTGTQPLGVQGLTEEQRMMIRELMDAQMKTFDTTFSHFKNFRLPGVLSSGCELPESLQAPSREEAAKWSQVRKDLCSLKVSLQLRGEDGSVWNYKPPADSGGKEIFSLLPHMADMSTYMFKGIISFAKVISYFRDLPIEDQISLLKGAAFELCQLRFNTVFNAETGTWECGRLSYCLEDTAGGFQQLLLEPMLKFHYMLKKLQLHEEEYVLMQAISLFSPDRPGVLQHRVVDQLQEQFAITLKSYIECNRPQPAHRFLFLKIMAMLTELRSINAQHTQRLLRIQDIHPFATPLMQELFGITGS
Acetylcholinesterase (Homo sapiens), sequence (P22303 whole entry, looked up): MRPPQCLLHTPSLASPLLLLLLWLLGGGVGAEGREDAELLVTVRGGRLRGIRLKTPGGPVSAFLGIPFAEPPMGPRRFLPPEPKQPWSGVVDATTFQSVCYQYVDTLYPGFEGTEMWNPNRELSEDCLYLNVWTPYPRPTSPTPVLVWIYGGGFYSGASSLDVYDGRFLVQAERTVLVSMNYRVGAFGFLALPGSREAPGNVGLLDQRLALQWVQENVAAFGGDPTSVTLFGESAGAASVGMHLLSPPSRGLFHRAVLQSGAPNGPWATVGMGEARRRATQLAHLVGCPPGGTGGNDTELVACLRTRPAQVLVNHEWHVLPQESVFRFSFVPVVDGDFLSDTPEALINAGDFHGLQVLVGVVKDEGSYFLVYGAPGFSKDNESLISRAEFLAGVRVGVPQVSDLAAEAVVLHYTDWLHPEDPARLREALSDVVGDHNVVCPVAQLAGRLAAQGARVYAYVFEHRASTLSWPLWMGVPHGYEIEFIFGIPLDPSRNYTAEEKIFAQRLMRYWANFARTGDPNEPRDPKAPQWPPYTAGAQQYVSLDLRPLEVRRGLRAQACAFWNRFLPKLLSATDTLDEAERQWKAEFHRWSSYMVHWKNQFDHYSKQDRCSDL
Cytochrome P450 2C9 (Homo sapiens), sequence (P11712 whole entry, looked up): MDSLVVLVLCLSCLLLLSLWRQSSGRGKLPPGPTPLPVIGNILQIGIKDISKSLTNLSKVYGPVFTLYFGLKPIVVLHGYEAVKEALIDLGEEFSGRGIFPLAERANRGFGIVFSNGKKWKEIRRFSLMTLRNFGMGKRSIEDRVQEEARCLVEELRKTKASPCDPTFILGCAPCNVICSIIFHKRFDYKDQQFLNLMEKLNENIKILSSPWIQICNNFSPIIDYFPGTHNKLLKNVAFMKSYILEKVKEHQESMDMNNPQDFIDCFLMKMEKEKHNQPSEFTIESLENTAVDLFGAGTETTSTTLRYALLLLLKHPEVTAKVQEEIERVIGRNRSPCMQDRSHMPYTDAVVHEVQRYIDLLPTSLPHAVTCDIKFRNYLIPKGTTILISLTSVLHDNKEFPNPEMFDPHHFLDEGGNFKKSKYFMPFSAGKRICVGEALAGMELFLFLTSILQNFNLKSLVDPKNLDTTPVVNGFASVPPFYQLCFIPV
Cytochrome P450 1A2 (Homo sapiens), sequence (P05177 whole entry, looked up): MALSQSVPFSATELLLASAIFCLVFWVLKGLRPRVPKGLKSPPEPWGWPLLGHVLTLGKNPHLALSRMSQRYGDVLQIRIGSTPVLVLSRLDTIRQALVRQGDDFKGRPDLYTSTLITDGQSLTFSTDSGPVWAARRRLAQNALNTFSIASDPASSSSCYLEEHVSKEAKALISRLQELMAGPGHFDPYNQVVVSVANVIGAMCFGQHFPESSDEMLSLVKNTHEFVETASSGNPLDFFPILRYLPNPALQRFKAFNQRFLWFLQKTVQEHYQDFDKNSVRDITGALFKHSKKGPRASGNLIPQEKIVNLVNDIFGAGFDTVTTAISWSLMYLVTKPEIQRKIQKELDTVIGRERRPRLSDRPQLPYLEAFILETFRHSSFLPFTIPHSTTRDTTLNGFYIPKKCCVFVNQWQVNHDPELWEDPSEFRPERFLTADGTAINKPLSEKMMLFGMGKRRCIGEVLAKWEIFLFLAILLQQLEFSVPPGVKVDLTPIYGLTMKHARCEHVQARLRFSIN

With `Oc1c(Cl)c(Cl)cc(Cl)c1Cl`, the Potency entry in [1], in [2], in test [3], in test [4], in test [5] and in [6] was “inactive” in each case. Moreover, the Potency result in test [7], in test [10] and in test [11] was “inactive” in each case. Also, the Potency is 21.8 µM (active) in test [8] and 69.1 µM (active) in [9].
As for `Cc1cc(Cl)ccc1O[C@H](C)C(=O)O`, the Potency result in [1], in test [2], in test [12], in test [3], in [4] and in test [13] was “inactive” throughout. Moreover, the Potency result in test [6], in [7], in test [8], in test [9], in test [10] and in test [11] was “inactive” in each case.
On to `CC(=[OH+])/C=C(/C)[O-].CC(=[OH+])/C=C(\C)[O-].CC(=[OH+])/C=C(\C)[O-].[Al]`, for which the Potency result in test [1], in [2], in test [12], in test [3], in test [4] and in test [13] was “inactive” each time. For the same compound, the Potency result in test [5], in test [6], in test [7], in test [8], in test [10] and in test [11] was “inactive” in each case.
For `COCC(=O)N(c1c(C)cccc1C)[C@H](C)C(=O)OC`, the Potency result in test [1], in test [2], in test [12], in test [3], in test [4] and in [13] was “inactive” throughout. Also, the Potency result in test [5], in test [6], in test [8], in test [10] and in [11] was “inactive” in each case. Besides, the Potency in [7] was 79.6 µM (active).
Regarding `C[C@@H](Oc1ccc(Cl)cc1Cl)C(=O)O`, the Potency entry in test [1], in test [2], in test [12], in test [3], in test [4] and in test [5] was “inactive” each time. The Potency result in test [7], in test [8], in [10] and in test [11] was “inactive” each time.
With `CC(=O)[O-].CC(=O)[O-].O.O.[Cd+2]`, the Potency result in test [1] and in [10] was “inactive” throughout. The Potency in test [2] was 67.6 µM (active).
As to `O=[N+]([O-])c1ccc(Oc2ccc(C(F)(F)F)cc2[N+](=O)[O-])cc1`, the Potency result in test [1], in test [2], in test [3], in test [4], in [13] and in test [5] was “inactive” each time. In addition, the Potency entry in test [11] was “inactive”. In addition, the Potency in test [12] was 17.2 µM (active); in test [6], 22.4 µM (active); in test [7] it was 0.894 µM (active); in [8], 25.2 µM (active).
For `Clc1ccc(Oc2ccccc2)cc1`, the Potency entry in [1], in [2], in test [12], in test [3], in test [4] and in test [6] was “inactive” throughout. Besides, the Potency entry in test [8] and in test [11] was “inactive” each time.
On to `CCOc1cc(C(C)(C)C)ccc1C1COC(c2c(F)cccc2F)=N1` (stereo unspecified), for which the Potency entry in test [1], in test [2], in test [3], in [4], in [13] and in [5] was “inactive” throughout. In addition, the Potency is 37.1 µM (active) in test [12]; 5.43 µM (active) in test [6]; 3.42 µM (active) in test [7]; 12.2 µM (active) in test [8]; 13.3 µM (active) in test [10]; 0.0683 µM (active) in test [11].

The values are drawn from PubChem BioAssay (Tox21).
